# Where two headings read alike, the source gives them in different places. The whole screen tested about 13,000 compounds, of which about 3,200 (25%) showed an effect of 50% or more. Some of the results follow.
# Tested on: P. falciparum stage V gametocytes
# Design: BacTiter-Glo ATP luminescence viability of purified stage V gametocytes in 384-well plates, per cent inhibition versus DMSO
# Conditions: 48 h, 5 µM, inhibitor
Structure (SMILES),% Inhibition,% Inhibition (% Inhibition)
COc1ccc(O)c(C(=O)NCCc2ccc(OC)c(-c3ccc(C(C)(C)C)cc3)c2)c1 [TCMDC-136183],40.96%,
COc1ccc(NC(=O)[C@H](CC(C)C)Nc2cc(C)nc(NCc3cccc(C)c3)n2)cc1 [TCMDC-134891],-4.805%,
CCC1N=C(N)N=C(N)N1OCc1ccc(Cl)c(Cl)c1 (stereo not drawn) [TCMDC-131593],19.76%,
COc1ccc(-c2ccc(NC(=O)c3ccc(Cl)cc3)cc2)cc1CN(C)CCN(C)C [TCMDC-132511],46.96%,
FC(F)(F)COc1c(CNCCCCCCNCc2ccc3ccccc3c2OCC(F)(F)F)ccc2ccccc12 [TCMDC-137833],67.85%,
CC[C@H](C)[C@@H](C(=O)N1CCOCC1)N1CC[C@H](NS(=O)(=O)CC(C)(C)c2ccc(Cl)cc2)C1=O [TCMDC-138910],-4.326%,
CC(C)CNC(=O)c1cncc(-c2ccc(CNCCCc3ccccc3)cc2)c1 [TCMDC-134247],-10.62%,
COc1cc2nc(NCCc3ccccc3)nc(NCCCc3ccccc3)c2cc1OC [TCMDC-135301],108%,
CCN(CC)CCN(Cc1ccc(-c2ccc(C(F)(F)F)cc2)cc1)C(=O)Cn1c(CCc2cccc(F)c2F)nc(=O)c2cc(F)ccc21 [TCMDC-141096],73.36%,
CCOc1ccc2nc3cc(NC(=O)c4ccco4)ccc3c(N)c2c1 [TCMDC-125004],120.6%,
COc1cccc(C(=O)Nc2ccc(Nc3nc(C)cc(N(C)C)n3)cc2)c1OC [TCMDC-124719],58.09%,
O=C(Nc1ccc(CCNCc2ccccc2)cc1)Nc1ccc(OC(F)(F)F)cc1 [TCMDC-141914],-0.1841%,
COc1ccc(C(=O)Nc2ccc3nc(N4CCCCC4)cc(C)c3c2)cc1OC [TCMDC-124422],4.122%,
CC(=O)N(C)C1CCN(Cc2ccc(-c3cccc(-c4nc5ccc(F)cc5[nH]4)c3)cc2)C1 (stereo not drawn) [TCMDC-133885],25.2%,
O=C(NC1CCCCN(Cc2ccc3c(c2)OCCO3)C1)c1cc(-c2ccccc2F)cs1 (stereo not drawn) [TCMDC-134517],-15.69%,
CS(=O)(=O)N(c1ccc(F)cc1)c1cc(C(=O)N[C@@H](Cc2ccccc2)[C@H](O)CNCc2cccc(C(F)(F)F)c2)cc(N2CCCC2=O)c1 [TCMDC-138920],-15.57%,
COc1ccc(Nc2nccc(N3CCC(NS(=O)(=O)c4ccc(NC(C)=O)cc4)C3)n2)cc1 (stereo not drawn) [TCMDC-133608],-25.9%,
COc1cccc(C(=O)NCCc2cccc(Cl)c2)c1Oc1ccccc1 [TCMDC-141237],-16.09%,
Cc1cc(NC(=O)c2cccs2)ccc1OC1CCN(Cc2ccccc2)C1 (stereo not drawn) [TCMDC-133968],-2.762%,
CN(C)CCN(C)Cc1ccc(-c2ccc(NS(=O)(=O)c3cccc4cccnc34)cc2)cc1 [TCMDC-136474],21.58%,
COc1ccc(CNc2ncnc3c2[nH]c2ccc(F)cc23)cc1 [TCMDC-124466],15.1%,
Cc1cc(-c2cccc(CNC3CCCC3)c2)ccc1S(=O)(=O)NCCN1CCCC1 [TCMDC-132279],103.9%,
CC(C)Nc1cc(C(=O)N[C@@H](Cc2ccccc2)[C@H](O)CNCc2cccc(C(F)(F)F)c2)c(F)c(N2CCCCS2(=O)=O)c1 [TCMDC-135538],3.895%,
CCCS(=O)(=O)N1CCC(CO)(Cc2ccccc2C(F)(F)F)CC1 [TCMDC-124652],66.01%,
OC(c1cccc(OCc2ccccc2)c1)C1CN(CCc2ccccc2)CCC1(O)c1ccccc1 (stereo not drawn) [TCMDC-131997],1.971%,

Structure (SMILES),% Inhibition,% Inhibition (% Inhibition)
O=C(NCCCCCN1CCC(c2c[nH]c3ccccc23)C1)Nc1ccc(Cl)c(Cl)c1 (stereo not drawn) [TCMDC-139169],-42.12%,
CCCn1c(Sc2ccc(C#N)c([N+](=O)[O-])c2)nnc1-c1cc(OC)cc(OC)c1 [TCMDC-135577],43.88%,
COc1ccc2nccc([C@@H](O)CN3CCC(NC(=O)C(=O)c4c[nH]c5c(C)cccc45)CC3)c2c1 [TCMDC-141107],-28.63%,
Cc1cc2ccccc2n1CC(=O)N1CC(C(=O)N2CCCCC2)Oc2ccccc21 (stereo not drawn) [TCMDC-125253],84.5%,
CC1(C)CC(NC(=O)NC2CCN(Cc3ccccc3)CC2)CC(C)(CNC(=O)NC2CCN(Cc3ccccc3)CC2)C1 (stereo not drawn) [TCMDC-139018],101.1%,
O=C(Nc1cc(C(F)(F)F)cc(C(F)(F)F)c1)Nc1cc(C(F)(F)F)cc(C(F)(F)F)c1 [TCMDC-123956],-66.5%,
Cc1nc(N)nc(N)c1CCCOc1ccccc1Cl [TCMDC-137929],3.372%,
COc1ccc(NC(=O)[C@H](CC(C)C)Nc2cc(C)nc(NCCc3cccs3)n2)cc1 [TCMDC-134875],-27.08%,
Fc1ccc(Nc2ccnc3cc(-c4cccc(CNCCN5CCOCC5)c4)ccc23)c(Cl)c1 [TCMDC-138414],41.76%,
CC1(C)N=C(N)NC(Nc2ccc(F)c(F)c2)=N1 [TCMDC-123533],-23.61%,
COc1ccc(Nc2nccc(N3CCC(NC(=O)C(C)c4ccc(Cl)cc4)CC3)n2)cc1 (stereo not drawn) [TCMDC-133633],29.63%,
Cc1cccc(N2C(N)=NC(N)=NC2(C)C)c1C [TCMDC-137926],11.29%,
COc1cc(Cc2cnc(N)nc2N)ccc1OCc1ccc(NC(C)=O)cc1 [TCMDC-138675],89.66%,
COc1ccc(CCN2CCC(Nc3nc4ccccc4n3CCc3ccc(OC)cc3)CC2)cc1 [TCMDC-123918],9.396%,
COc1cc2ccccc2c(OC)c1CCNCCCCNCCc1c(OC)cc2ccccc2c1OC [TCMDC-137842],116.9%,
Fc1ccc2nc(-c3cccc(-c4ccc(CN5CCN(c6ccncc6)CC5)cc4)c3)[nH]c2c1 [TCMDC-132918],89.6%,
NCc1cccc(-c2ccc(CNC3CCN(Cc4ccccc4)CC3)cc2)c1 [TCMDC-140486],46.75%,
COc1cc2nc(NCC3CCCCC3)nc(NCc3ccccc3)c2cc1OC [TCMDC-132014],59.54%,
CC1CC(C)CN(S(=O)(=O)c2cc(C(=O)Nc3cccc([N+](=O)[O-])c3)ccc2Br)C1 (stereo not drawn) [TCMDC-124626],-10.68%,
COc1ccc(NC(=O)[C@H](CC(C)C)Nc2ccnc(Nc3ccccc3)n2)cc1 [TCMDC-134750],-9.476%,
Cc1sc(CNCCCNc2cc(=O)c3ccccc3[nH]2)c(I)c1C [TCMDC-140907],-22.52%,
Cc1cc(C)c(C(=O)Nc2ccc3nc(C)cc(N)c3c2)c(C)c1 [TCMDC-139379],-0.864%,
CCCCCCN1CCN(Cc2cccc(NC(=O)c3cccc(OCC)c3)c2)CC1 [TCMDC-134614],-30.42%,
O=C(CCNc1ccnc(NCCc2ccc(F)cc2)n1)Nc1ccccc1 [TCMDC-134824],63.53%,
Oc1ccc2[nH]cc(C3CCN(CCCNCc4ccc(-c5ccccc5)cc4)CC3)c2c1 [TCMDC-139047],101.4%,

Structure (SMILES),% Inhibition,% Inhibition (% Inhibition)
COc1cc(C)nc2ccc(NC(=O)c3cc([N+](=O)[O-])cc([N+](=O)[O-])c3)cc12 [TCMDC-139382],32.9%,
COc1cc(NC2CCCC(NCc3cn(S(=O)(=O)c4ccccc4)c4ccccc34)C2)nc2ccccc12 (stereo not drawn) [TCMDC-140505],77.87%,
O=C(NCC1CCC(C(=O)NCc2cccc(C(F)(F)F)c2)CC1)c1ccc(O)c(-c2ccc(Cl)c(Cl)c2)c1 (stereo not drawn) [TCMDC-140886],8.372%,
COc1cc(NC(=O)c2sc(-c3ccc(Cl)cc3)cc2NC(=O)N2CCCC2)ccc1OCCN1CCCC1 [TCMDC-135404],71.79%,
CCOC(=O)c1ccc(NC(=O)N(Cc2ccc(-c3ccc(CN4CCNCC4)cc3)cc2)Cc2cccnc2)cc1 [TCMDC-139650],18.76%,
CCCC(C(=O)OCCN(CC)CC)(c1ccc(Cl)cc1)c1ccc(Cl)cc1 [TCMDC-141994],16.96%,
Cc1c(Cn2ncc(N3CC(C)NC(C)C3)c(Cl)c2=O)cccc1NC(=O)Nc1ccc(-c2ccccc2)cc1 (stereo not drawn) [TCMDC-141936],-6.259%,
Cc1ccc(O)cc1Nc1c(C(N)=O)cnc2ccc(-c3cncs3)cc12 [TCMDC-138565],46.98%,
COc1ccccc1CCNc1nccc(N[C@@H](Cc2ccccc2)C(=O)NCc2cccs2)n1 [TCMDC-134745],80.93%,
CCCNCc1ccc(-c2ccc(CN(CCOC)C(=O)c3cccc(C#N)c3)cc2)nc1 [TCMDC-141538],90.8%,
Cc1ccc(O)cc1Nc1ccnc2ccc(-c3cccc(CN(C)C)c3)cc12 [TCMDC-138481],38.94%,
CCC(CC(NCCCCNC(=O)c1ccc(NC(=O)c2ccc(Cl)cc2)cc1)c1ccccc1)c1ccccc1OC (stereo not drawn) [TCMDC-138579],,48.18%
N=C(N)c1ccc2nc(SCc3ccccc3)[nH]c2c1 [TCMDC-131872],24.07%,
COc1ccc(-c2nc(NC(=O)COc3ccc(C(C)=O)cc3)sc2C)cc1 [TCMDC-125108],2.358%,
CCCCC(N)COc1cccc2c(-c3ccncc3)c(-c3cccc(NC(=O)Nc4ccccc4)c3)nn12 (stereo not drawn) [TCMDC-135537],58.08%,
Cc1cc(N(C)C)nc(Nc2ccc(NC(=O)C3CCCCC3)cc2)n1 [TCMDC-124978],11.42%,
CCn1c(-c2nonc2N)nc2cnc(Oc3cccc(NC(=O)c4ccc(OCCCN5CCCCC5)cc4)c3)cc21 [TCMDC-135764],-4.348%,
CC[C@@H]([C@@H](Cc1cc2ccccc2s1)C(=O)N[C@@H](CCCCNC(=O)OCc1ccccc1)C(=O)Nc1ccccn1)N(O)C=O [TCMDC-138086],8.625%,
CCNc1cc(C(=O)N[C@@H](Cc2cccc(Cl)c2)[C@H](O)CNC(C)CCCC(C)C)cc(N2CCCCS2(=O)=O)c1 (stereo partly drawn) [TCMDC-135225],15.74%,
CC1N=C(N)N=C(N)N1OCc1cccc2ccccc12 (stereo not drawn) [TCMDC-131595],37.89%,
CCc1ccc(O)c(-c2cc(C(=O)Nc3ccc(OC)c(Cl)c3)[nH]n2)c1 [TCMDC-125072],5.954%,
N#Cc1ccc2c(c1)CN(C1CCC(NC(=O)c3cc(-c4ccc(Cl)cc4)cs3)CC1)CCC2 (stereo not drawn) [TCMDC-133504],5.468%,
CN(C)Cc1c(O)ccc2[nH]c(-c3ccc(OC(F)(F)F)cc3)nc12 [TCMDC-136529],-83.05%,
CC(O)C1CCCCN1C(=O)c1cccc(-c2ccc(-c3nc4ccccc4[nH]3)s2)c1 (stereo not drawn) [TCMDC-132332],27.09%,
Cc1ccc2c(=O)cc(CCc3cccc(F)c3F)n(CC(=O)N(Cc3ccc(-c4ccc(C(F)(F)F)cc4)cc3)C3CCN(C(C)C)CC3)c2n1 [TCMDC-141318],122.6%,

# From article PMC4552634, “A New Set of Chemical Starting Points with Plasmodium falciparum Transmission-Blocking Potential for Antimalarial Drug Discovery” (PLoS ONE, 2015)
